Measured values as given in the supplement of paper PMC9446081.
In all, about 39,000 compounds went through this assay and about 220 (0.56%) showed activity. The full list was thinned out, with actives kept by preference. A number with no mark means an inactive call.

The compounds below were run on Escherichia coli K-12 BW25113 (assay: relative growth (OD600 normalised to plate interquartile mean) (fraction); higher = less growth inhibition, active = 0.2 or less). Conditions: 50 µM; LB; incubation time: overnight (16-24 h).
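Also: Wild-type cells incubated without shaking, value is the mean of two biological replicates.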

Row | SMILES | relative growth
1 | C[C@H](CO)N1C[C@H](C)[C@H](CN(C)C(=O)Nc2ccc(F)cc2)OCCCC[C@H](C)Oc2ccc(NC(=O)C3CCOCC3)cc2C1=O | 0.981
2 | Cn1c(=O)oc2cc(S(=O)(=O)N3CCC[C@H](C(=O)NN4CCOCC4)C3)ccc21 | 0.99
3 | Cl.O=C(O)c1cn(-c2ccc(F)cc2)c2cc(N3CCNCC3)c(F)cc2c1=O | 0.0456 (active)
4 | COCCCNC(=O)[C@@H]1c2ccccc2C(=O)N(Cc2cc(C(F)(F)F)cc(C(F)(F)F)c2)[C@H]1c1ccc(CO)cc1 | 0.859
5 | C=CCOC(=O)[C@H]1[C@@H]2C(=O)O[C@@H](c3ccccc3)[C@@H](c3ccccc3)N2[C@@H](c2ccc(OCCOC(=O)NCCCCCC(=O)NO)cc2)[C@@]12C(=O)Nc1ccc(I)cc12 | 0.993
6 | NC1(CC(=O)O)CCN(Cc2ccccc2)CC1 | 0.999
7 | C[C@H](CO)N1C[C@H](C)[C@@H](CN(C)Cc2ccncc2)Oc2c(NS(=O)(=O)c3ccc(F)cc3)cccc2C1=O | 1
8 | CC(C)(O/N=C(\C(=O)N[C@@H]1C(=O)N2C(C(=O)O)=C(C[n+]3ccccc3)CS[C@H]12)c1csc(N)n1)C(=O)O | 0.0433 (active)
9 | C[C@H]1[C@H](NC(=O)/C(=N\OC(C)(C)C(=O)O)c2csc(N)n2)C(=O)N1S(=O)(=O)O | 0.0312 (active)
10 | Cc1ccc(C(=O)O)c(=O)n1C | 1.02
11 | O=C(CCCCCC(=O)N/N=C/[C@H](O)[C@@H](O)[C@H](O[C@@H]1O[C@H](CO)[C@H](O)[C@H](O)[C@H]1O)[C@H](O)CO)NO | 1.01
12 | C[C@@H]1CCCCO[C@H](CN(C)Cc2ccc(C(F)(F)F)cc2)[C@H](C)CN([C@H](C)CO)C(=O)c2cc(NS(=O)(=O)c3ccc(F)cc3)ccc2O1 | 1.02
13 | Cc1ccc(S(=O)(=O)N[C@H]2CC[C@H](CC(=O)N3CCC(Cc4ccccc4)CC3)O[C@H]2CO)cc1 | 1.02
14 | CN(C)CCOC(c1ccccc1)c1ccccc1.Cn1c(=O)c2[nH]c(Cl)nc2n(C)c1=O | 0.0491 (active)
15 | O=C(NC(CO)C(O)c1ccc([N+](=O)[O-])cc1)C(Cl)Cl (configuration not stated) | 0.0428 (active)
16 | CN(Cc1ccccc1)C(=O)[C@H](Cc1ccc2ccccc2c1)NC(=O)[C@@H]1CCCN1C(=O)Nc1ccccc1[N+](=O)[O-] | 1.04
17 | C[C@@H]1CN([C@H](C)CO)C(=O)c2cc(NS(=O)(=O)c3cccs3)ccc2O[C@H]1CN(C)Cc1ccc(-c2ccccc2)cc1 | 0.997
18 | CC1=C(C(=O)NCCCN2CCN(c3ccc(F)cc3)CC2)C2(CCN(Cc3ccccc3)CC2)OC1=O | 0.567
19 | C=C1C(=O)O[C@@H]2/C=C(\CO[C@@H]3O[C@H](CO)[C@@H](O)[C@H](O)[C@H]3O)CC/C=C3\C[C@H](OC3=O)[C@@H]12 | 0.997
20 | C[C@H]1c2cccc(O)c2C(=O)C2=C(O)[C@]3(O)C(=O)[C@@H](C(N)=O)C(=O)[C@@H](N(C)C)[C@@H]3[C@@H](O)[C@@H]21 | 0.0376 (active)
21 | CN[C@@H]1[C@H](O[C@H]2[C@H](O[C@@H]3[C@@H](O)[C@H](O)[C@@H](NC(=N)N)[C@H](O)[C@H]3NC(=N)N)O[C@@H](C)[C@]2(O)CO)O[C@@H](CO)[C@H](O)[C@H]1O.CN[C@@H]1[C@H](O[C@H]2[C@H](O[C@@H]3[C@@H](O)[C@H](O)[C@@H](NC(=N)N)[C@H](O)[C@H]3NC(=N)N)O[C@@H](C)[C@]2(O)CO)O[C@@H](CO)[C@H](O)[C@H]1O | 0.11 (active)

Row | SMILES | relative growth
22 | CC1(C)S[C@@H]2[C@H](NC(=O)[C@H](NC(=O)N3CCNC3=O)c3ccccc3)C(=O)N2[C@H]1C(=O)O | 0.0984 (active)
23 | C[C@H]1CN([C@@H](C)CO)C(=O)c2cc(N(C)C)ccc2O[C@H]1CN(C)S(C)(=O)=O | 0.993
24 | CCCC[C@@H](O)c1ccccc1 | 0.992
25 | CCC(C)CCCCC(=O)NC(CCN)C(=O)NC(C(=O)NC(CCN)C(=O)NC1CCNC(=O)C(C(C)O)NC(=O)C(CCN)NC(=O)C(CCN)NC(=O)C(CC(C)C)NC(=O)C(Cc2ccccc2)NC(=O)C(CCN)NC1=O)C(C)O.O=S(=O)(O)O (configuration not stated) | 0.0419 (active)
26 | C[C@@H]1CCCCO[C@H](CN(C)Cc2ccccc2)[C@H](C)CN([C@@H](C)CO)C(=O)c2cc(NS(=O)(=O)c3cccs3)ccc2O1 | 0.975
27 | Cc1noc(C)c1NC(=O)N(C)C[C@@H]1Oc2c(NC(=O)c3ccncc3)cccc2C(=O)N([C@H](C)CO)C[C@@H]1C | 1
28 | Cc1cc(=O)c(C(=O)N[C@@H](C(=O)N[C@@H]2C(=O)N3C(C(=O)O)=C(CSc4nnnn4C)CS[C@H]23)c2ccc(O)cc2)c[nH]1 | 0.0389 (active)
29 | CCCN1C[C@@H](C)[C@H](OC)CN(C)C(=O)c2ccc(NS(=O)(=O)c3cn(C)cn3)cc2OC[C@@H]1C | 1
30 | COc1ccc(NC(=O)N(C)C[C@@H]2OCCCC[C@H](C)Oc3ccc(NS(=O)(=O)c4cccs4)cc3C(=O)N([C@H](C)CO)C[C@H]2C)cc1 | 0.941
31 | CC[C@H]1OC(=O)[C@H](C)[C@@H](O[C@H]2C[C@@](C)(OC)[C@@H](O)[C@H](C)O2)[C@H](C)[C@@H](O[C@@H]2O[C@H](C)C[C@H](N(C)C)[C@H]2O)[C@](C)(O)C[C@@H](C)CN(C)[C@H](C)[C@@H](O)[C@]1(C)O | 0.0562 (active)
32 | C[C@@H]1CN([C@@H](C)CO)C(=O)c2cc(-c3ccc(F)cc3)cnc2O[C@@H]1CN(C)C(=O)Cc1ccccn1 | 0.977
33 | C[C@H](CO)N1C[C@H](C)[C@H](CN(C)S(=O)(=O)c2ccccc2F)Oc2ncc(C#Cc3ccccc3F)cc2C1=O | 0.997
34 | O=C1CN(N=Cc2ccc(-c3ccc([N+](=O)[O-])cc3)o2)C(=O)[N-]1.[Na+] | 1.06
35 | C[C@H]1CN([C@@H](C)CO)C(=O)c2cc(NC(=O)C3CC3)ccc2O[C@@H]1CN(C)S(=O)(=O)c1cn(C)cn1 | 0.941
36 | CC(=O)OCC1=C[C@@H]2OC(=O)C3=CO[C@@H](O[C@H]4O[C@H](CO)[C@@H](O)[C@H](O)[C@H]4O)[C@H]1[C@@H]32 | 1.01
37 | C[C@H](CO)N1C[C@H](C)[C@@H](CN(C)Cc2ccc3c(c2)OCO3)Oc2c(NC(=O)c3cnccn3)cccc2C1=O | 0.969
38 | Cc1cccc(NC(=O)Nc2ccc3c(c2)C(=O)N(C)[C@@H]2CC[C@@H](CC(=O)NCc4ccccc4Cl)O[C@@H]2CO3)c1 | 0.998
39 | CC[C@H]1OC(=O)[C@H](C)[C@@H](O[C@H]2C[C@@](C)(OC)[C@@H](O)[C@H](C)O2)[C@H](C)[C@@H](O[C@@H]2O[C@H](C)C[C@H](N(C)C)[C@H]2O)[C@](C)(OC)C[C@@H](C)C(=O)[C@H](C)[C@@H](O)[C@]1(C)O | 0.0351 (active)
40 | C[C@@H]1CN([C@@H](C)CO)C(=O)c2cc(Br)cnc2O[C@H]1CN(C)C(=O)c1ccc2c(c1)OCO2 | 0.994
41 | NC[C@@H]1O[C@H](O[C@H]2[C@@H](O)[C@H](O[C@@H]3[C@@H](O)[C@H](N)C[C@H](N)[C@H]3O[C@@H]3O[C@H](CO)[C@@H](O)C[C@H]3N)O[C@@H]2CO)[C@H](N)[C@@H](O)[C@@H]1O[C@H]1O[C@H](CO)[C@@H](O)[C@H](O)[C@@H]1O | 1.01
42 | CCn1cc(C(=O)O)c(=O)c2cc(F)c(N3CCNC(C)C3)c(F)c21.Cl (configuration not stated) | 0.0478 (active)

Row | SMILES | relative growth
43 | NC(=O)c1cc[n+](CC2=C(C(=O)[O-])N3C(=O)C(NC(=O)Cc4cccs4)C3SC2)cc1 (configuration not stated) | 0.634
44 | COc1cccc(OCc2ccc(Cn3nc(NC(=O)NCc4ccccc4OC)c4ccccc43)cc2)c1 | 1.03
45 | CCc1nc2c(OCC(=O)c3ccc(Cl)cc3Cl)cccn2c1N(C)C(=O)COc1ccccc1 | 1.02
46 | NC[C@H]1O[C@H](O[C@H]2[C@H](O)[C@@H](O[C@H]3O[C@H](CO)[C@@H](O)[C@H](N)[C@H]3O)[C@H](N)C[C@@H]2N)[C@H](N)[C@@H](O)[C@@H]1O | 0.0328 (active)
47 | CCC(=O)Nc1ccc(Cl)cc1 | 1
48 | C[C@@H]1CN([C@H](C)CO)C(=O)c2cc(NC(=O)C3CC3)ccc2O[C@@H]1CN(C)S(=O)(=O)c1ccccc1 | 0.987
49 | C[C@@H]1CN([C@H](C)CO)C(=O)CCCn2cc(nn2)CO[C@@H]1CN(C)Cc1ccc2c(c1)OCCN2C | 1.02
50 | CN(C)C(=O)[C@H]1C[C@@H]2CCN(S(C)(=O)=O)C[C@H]2O1 | 0.988
51 | CCOC(=O)CCn1cc(F)c(=O)[nH]c1=O | 0.986
52 | COC(=O)N/N=C/c1c[n+]([O-])c2ccccc2[n+]1[O-] | 0.0462 (active)
53 | CO[C@@]12[C@H](COC(N)=O)C3=C(C(=O)C(C)=C(N)C3=O)N1C[C@@H]1N[C@@H]12 | 1.01
54 | C[C@@H]1CN([C@H](C)CO)C(=O)c2cc(NS(=O)(=O)c3ccccc3)ccc2O[C@@H](C)CCCCO[C@H]1CN(C)Cc1ccc(C(=O)O)cc1 | 1
55 | C[C@@H]1CN([C@@H](C)CO)S(=O)(=O)c2ccc(C#CC3CC3)cc2O[C@@H]1CN(C)C(=O)C1CCCCC1 | 1.01
56 | C[C@H]1CCCCO[C@H](CN(C)C(=O)Cc2ccccc2)[C@@H](C)CN([C@@H](C)CO)C(=O)c2cc(NC(=O)c3ccccc3)ccc2O1 | 1.03
57 | Cc1ccc(S(=O)(=O)N(C)C[C@H]2Oc3c(NC(=O)NC(C)C)cccc3C(=O)N([C@@H](C)CO)C[C@H]2C)cc1 | 0.992
58 | CCOC(=O)CCC(=O)OC1C(OC2C(C)C(OC3CC(C)(OC)C(O)C(C)O3)C(C)C(=O)OC(CC)C(C)(O)C(O)C(C)C(=O)C(C)CC2(C)O)OC(C)CC1N(C)C (configuration not stated) | 0.709
59 | Cc1noc(C)c1S(=O)(=O)Nc1ccc2c(c1)C(=O)N([C@H](C)CO)C[C@@H](C)[C@H](CN(C)C(=O)NC1CCCCC1)O2 | 1.01
60 | O=C(C[C@H]1CC[C@@H](NC(=O)c2cccnc2)[C@H](CO)O1)NCCN1CCCCC1 | 1
61 | C[C@@H]1CCCCO[C@@H](CN(C)C(=O)Nc2ccc(C(F)(F)F)cc2)[C@H](C)CN([C@H](C)CO)C(=O)c2cc(NS(=O)(=O)c3cccs3)ccc2O1 | 1.03
62 | Nc1ccc(/C=C/c2ccccc2)cc1 | 0.999
